The results in this text go back to PubChem BioAssay (NCI).

Structures are written as SMILES. This is part of a sample that, as a whole, favours compounds with a hit. Of some 83,000 tested, about 20% had one in any assay.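 The test compound was applied at a single concentration to cells in 96-well plates for 48 hours, and percent growth was recorded.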 Unmarked numbers belong to inactive results. Activity calls are given as the source filed them. The calls were made as follows: active = growth percent below 10; inactive = the rest.

The first test relates to SW-620 colon. The experiment in a line: NCI-60 one-dose screen, 48 h (100 = growth as untreated, 0 = no growth, -100 = all killed). The settings on record: 10 µM unless noted.
Turning to `O=C(CSc1nnc(-c2ccc(-c3nc4ccccc4[nH]3)cc2)o1)Nc1ccc(Cl)cc1`, the growth is -50.5% (active).
Still for that read-out and setting: then `N/C(=N\c1nc2ccc([N+](=O)[O-])cc2s1)NC(=O)Nc1ccccc1Cl`, with 21.4%; and `Fc1ccc(N2CC(Cn3c(C(F)(F)F)cc4c(Cl)ncnc43)C2)c(F)c1`, with -79.6% (active).
Regarding `CC1=C(C(=O)OC(C)C)C(c2ccc(O)cc2)NC(=O)N1` (stereo unspecified), the growth was 103%.
Take `Cc1nn(-c2ccccc2)c2nc(C)n(CC(=O)N/N=C/c3ccccc3O)c(=O)c12`: the growth was 18.9%.
On the same count and under the same terms, then `O=CNc1cccc(-n2cnc3cc(-c4ccc(O)cc4)ccc32)c1`, with 46.3%.

The test system of a further test is MCF7 breast. Described as above. The settings on record: 10 µM unless noted.
As to `COc1cc(CNC(=O)C[C@H](C)CCC=C(C)C)ccc1OCc1cn(-c2ccc(Br)cc2)nn1`, the growth is 60.2%.
In the case of `Cc1cccc(C)c1Nc1nnc(-c2c[nH]c3ccccc23)o1`, the growth is 83.4%.
As to `COc1cc(CNC(=O)C[C@H](C)CCC=C(C)C)ccc1OCc1cn(-c2ccc(Cl)c(Cl)c2)nn1`, the growth was 49.6%.
On the same count and under the same terms, the value for `Cc1ccc(C(C)C)cc1Oc1cccc(-c2c(-c3ccc(C(F)(F)F)cc3)ncn2C2CCNCC2)n1` was -85.3% (active); that for `COc1cc(CNC(=O)C[C@H](C)CCC=C(C)C)ccc1OCc1cn(-c2cccc(C(F)(F)F)c2)nn1` was 56.8%; that for `Cc1ccc(Nc2nnc(-c3c[nH]c4ccccc34)o2)c(C)c1` was 14.3%.
On the same count and under the same terms, the value for `CC1=C(C)C(=O)C(N2CCSCC2)=CC1=O` was 99.6%; that for `COc1ccc(C(=O)c2cc(C(C)=O)c3c(C)cc(C)cn23)cc1` was 35.2%; that for `O=C(c1ccc(O)cc1)C1[C@H](c2ccccc2Br)[C@@H](c2ccccc2)NC12C(=O)Nc1ccccc12` (stereo partly specified) was 10.7%.
Consider `C=CCSc1nnc(-c2ccc(-c3nc4ccccc4[nH]3)cc2)o1`, for which the growth is 72.6%.
On the same count and under the same terms, then `COc1cc(/C=C/C(=O)c2cnn(-c3cc(=O)[nH]c4ccc(C)cc34)c2C)cc(OC)c1OC`, with -15.7% (active).
Still for that read-out and setting: the value for `COc1cc(-c2ccc3ncnc(N4CCc5ccc(Cl)cc54)c3c2)cnc1Cl` was 3.58% (active).
Same read-out and setting: the value for `COc1ccc(NC(=O)Cn2c(/C=C/c3cccc(OC)c3)nc3ccccc3c2=O)cc1` was 30.4%.
`CC[C@]12C=CCN3CC[C@]4(C(=C(C(=O)OC)C1)Nc1cc(OC)c([C@@H]5[C@H]6O[C@H]6[C@@]6(CC)CC(C(=O)OC)=C7Nc8cc(O)ccc8[C@@]78CCN5[C@@H]68)cc14)[C@@H]32`: the growth was -25.7% (active).
For `COc1ccc2nc(NC(=O)c3ccc(N(C)C)cc3)sc2c1`, the growth was 44.7%.
On the same count and under the same terms, then `Cc1nc(N)ncc1-c1ccc2ncnc(N3CCc4cc(F)c(Cl)cc43)c2c1`, with 41.7%.
As for `N#Cc1ccc(C(=O)CSc2nc3c(c(Nc4ccc(S(N)(=O)=O)cc4)n2)CCC3)cc1`, the growth is 19.2%.
As to `CN(C(=O)CN1C(=O)/C(=C/c2ccco2)SC1=S)C1CCS(=O)(=O)C1` (stereo unspecified), the growth is 91.1%.
`O=C(Nc1ccc(-c2ccc3c(c2)NC(=O)/C3=C\c2ccc[nH]2)cc1)Nc1cccc(Cl)c1`: the growth was -9.34% (active).
Still for that read-out and setting: the value for `COC(=O)c1c(C(=O)OC)c2c3ccccc3c3ccccc3n2c1C(=O)C(F)(F)F` was 91.6%; that for `O=C(N/N=C/c1c[nH]c2ccccc12)Nc1ccc(F)c(Cl)c1` was 9.25% (active); that for `O=C(CSc1nnc(-c2ccc(-c3nc4ccc(Cl)cc4[nH]3)cc2)o1)Nc1ccc(Br)cc1` was 20.4%.
Still for that read-out and setting: the value for `Cn1cc(-c2cc(N)n3nc(-c4c[nH]c5ccc(Cl)cc45)cc3n2)c2cccnc21` was -81.2% (active); that for `COc1ccc2c(c1)C(Sc1ccc(Cl)cc1)c1c(nc(N)c(C#N)c1N)O2` (stereo unspecified) was 26.7%.
For `Cc1ccccc1NC(=O)c1cccc(NC(=O)CCl)c1`, the growth is 19.2%.
Still for that read-out and setting: then `Oc1cncc(-c2ccc3ncnc(N4CCc5cc(F)c(Cl)cc54)c3c2)c1`, with 35.3%; and `Nc1nnc(-c2cncc(Br)c2)c(-c2c[nH]c3ccc(Br)cc23)n1`, with 50.4%.
In the case of `C/C(=N/O)c1ccc(NC(=O)CSc2nnc(-c3ccc(-c4nc5ccc(Cl)cc5[nH]4)cc3)o2)cc1`, the growth was 3.95% (active).
The same measure, in the same setting: then `CCCCCCCCc1cccc(CC(=O)Nc2ccc(C)cc2C(=O)O)c1`, with 36.7% [25 µM]; and `Cc1ccc(C(=O)Nc2cc(-n3cnc(F)c3)cc(C(F)(F)F)c2)cc1C#Cc1cnc2cccnn12`, with 38.8%.
